This is a sample that favours compounds with a hit; in the whole collection about 3.9% have one here.
VHR inh abs: blocks human VHR1 dual specificity phosphatase; P51452; recombinant VHR phosphatase, pNPP absorbance; inhibition, % at 13.3 µM; 0.52% of 290,000 active; AID 1654; in the data active = inhibition above about 50%
Target sequence (P51452 whole entry, looked up): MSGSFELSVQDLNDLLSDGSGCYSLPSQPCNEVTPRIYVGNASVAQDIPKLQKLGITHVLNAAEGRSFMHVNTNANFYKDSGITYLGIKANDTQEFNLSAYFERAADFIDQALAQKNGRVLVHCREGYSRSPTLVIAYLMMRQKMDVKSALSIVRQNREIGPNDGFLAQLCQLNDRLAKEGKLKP
BoNT-A LC inh2: BoNT A light chain protease inhibition; 0.17% of 360,000 active; AID 588499; inhibition, % at 10 µM; multiplex microsphere protease substrate cleavage, flow cytometry
BoNT F protease: blocks Botulinum neurotoxin F light chain protease; Multiplex microsphere protease cleavage assay, flow cytometry; inhibition, % at 10 µM; 0.22% of 360,000 active; in the data active = inhibition above about 35%, passing the limit was not always enough; inconclusive = no clear call, values can overlap the other calls
Anthrax LF prot: blocks Bacillus anthracis lethal factor protease; P15917; multiplex microsphere protease cleavage assay, LF; inhibition, % at 10 µM; 0.12% of 360,000 active; AID 588501
SARS 3CLpro inh: SARS-CoV 3CLpro protease inhibition; P0C6X7; recombinant SARS-CoV 3CLpro, quenched FRET peptide cleavage; inhibition, % at 6 µM; 0.14% of 290,000 active; in the data active = inhibition above about 12%
Bead autofluor: compound fluorescence in toxin protease inhibitor counterscreen. 3.1% of 360,000 active. compound autofluorescence counterscreen, microsphere flow cytometry; active compounds read high. fluorescence intensity (test concentration not listed); in the data active = fluorescence intensity above about 16000; inconclusive = no clear call, values can overlap the other calls
Hits are given with their value. Cut-off read from the data, not from the text of the source, unless noted: active = inhibition above about 30%; inconclusive = no clear call, values can overlap the other calls; inactive = below that.

Results for COc1ccc(NC(=O)N2CCN(c3cccc(C(F)(F)F)c3)CC2)cc1OC ?
VHR inh abs: inactive; BoNT-A LC inh2: inactive; BoNT F protease: inactive; Anthrax LF prot: inactive; SARS 3CLpro inh: inactive; Bead autofluor: 19995

How did Cn1c(=O)[nH]c(=O)c2c1nc(N1CCCCCC1)n2CCOc1ccccc1 do in these assays?
VHR inh abs: inactive; BoNT-A LC inh2: inactive; BoNT F protease: inactive; Anthrax LF prot: inactive; SARS 3CLpro inh: inactive; Bead autofluor: inactive

Results for NC(=O)C1C(=O)c2ccccc2C1(C[N+](=O)[O-])c1ccccc1 (stereo not given) ?
BoNT-A LC inh2: inactive; BoNT F protease: inactive; Anthrax LF prot: inactive; Bead autofluor: inactive

How did COc1ccc(CCNC(=O)c2c(O)c3ccccc3[nH]c2=O)cc1 do in these assays?
VHR inh abs: 58; BoNT-A LC inh2: inactive; BoNT F protease: inactive; Anthrax LF prot: inactive; SARS 3CLpro inh: inactive; Bead autofluor: inactive

Results for COC(=O)c1c(NC(=O)C2CCC2)sc(C(=O)N(C)C)c1C ?
VHR inh abs: inactive; BoNT-A LC inh2: inconclusive; BoNT F protease: inactive; Anthrax LF prot: inactive; SARS 3CLpro inh: inactive; Bead autofluor: 17349

Results for O=C(OCc1ccccc1)N1CCC2CC1c1cc(N3CCN(S(=O)(=O)c4cccc5ccccc45)CC3)ccc12 (stereo not given) ?
BoNT-A LC inh2: inactive; BoNT F protease: inactive; Anthrax LF prot: inactive; Bead autofluor: inactive

Results for COc1ccc(-c2cc(=O)oc3c(O)c(O)ccc23)cc1 ?
VHR inh abs: 59; BoNT-A LC inh2: inactive; BoNT F protease: inactive; Anthrax LF prot: inactive; SARS 3CLpro inh: inactive; Bead autofluor: inactive

How did CCn1nc(C)c(C(=O)Nc2cc(Oc3ccc(Cl)cc3)cc([N+](=O)[O-])c2)c1C do in these assays?
VHR inh abs: inactive; BoNT-A LC inh2: inactive; BoNT F protease: inactive; Anthrax LF prot: inactive; SARS 3CLpro inh: inactive; Bead autofluor: 19896

Results for Cc1cc(C)n2nc(S(=O)(=O)NCCc3ccccc3)nc2n1 ?
VHR inh abs: inactive; BoNT-A LC inh2: inactive; BoNT F protease: inactive; Anthrax LF prot: inactive; SARS 3CLpro inh: inactive; Bead autofluor: inactive

How did CN(C)c1ccc(C(=O)Nc2ccc(S(=O)(=O)NC3=NCCCCC3)cc2)cc1 do in these assays?
VHR inh abs: inactive; BoNT-A LC inh2: inactive; BoNT F protease: inactive; Anthrax LF prot: inactive; SARS 3CLpro inh: inactive; Bead autofluor: 22816

What do the screens show for `O=C(CCC1CCCN(C(=O)c2ccccc2Cl)C1)N1CCN(c2ccccn2)CC1` (stereo not given)?
VHR inh abs: 52.3; BoNT-A LC inh2: inactive; BoNT F protease: inactive; Anthrax LF prot: inactive; SARS 3CLpro inh: inactive; Bead autofluor: inactive

What do the screens show for `CCCN1CCc2c(sc3nc(SCC)n(-c4ccc(OC)cc4)c(=O)c23)C1`?
VHR inh abs: inactive; BoNT-A LC inh2: 40.3; BoNT F protease: inactive; Anthrax LF prot: inactive; SARS 3CLpro inh: inactive; Bead autofluor: inactive

Results for O=C(Nc1ccc(N2CCOCC2)cc1)c1cccc(-n2cnnc2)c1 ?
VHR inh abs: 53.4; BoNT-A LC inh2: inactive; BoNT F protease: inactive; Anthrax LF prot: inactive; SARS 3CLpro inh: inactive; Bead autofluor: inactive

What do the screens show for `COC(=O)c1[nH]c2ccc(C)cc2c1NC(=O)CCN1CCN(Cc2ccc3c(c2)OCO3)CC1`?
VHR inh abs: inactive; BoNT-A LC inh2: inactive; BoNT F protease: inactive; Anthrax LF prot: inactive; SARS 3CLpro inh: inactive; Bead autofluor: 22086

Results for CCOC(=O)C1=C[C@@H](c2ccccc2)N(S(=O)(=O)c2ccc(C)cc2)[C@H]1c1ccccc1Cl ?
BoNT-A LC inh2: inactive; BoNT F protease: inactive; Anthrax LF prot: inactive; Bead autofluor: inactive

What do the screens show for `Cc1ccccc1C(=O)N1[C@@H](C(C)C)COc2cc(Br)ccc2S1(=O)=O`?
BoNT-A LC inh2: inactive; BoNT F protease: inactive; Anthrax LF prot: inactive; Bead autofluor: inactive

How did COc1ccc(Cc2nnc(SCC(=O)N3CCCCC3)o2)cc1 do in these assays?
VHR inh abs: inactive; BoNT-A LC inh2: inactive; BoNT F protease: inactive; Anthrax LF prot: inactive; SARS 3CLpro inh: inactive; Bead autofluor: inactive

Results for CC(OC(=O)CN1C(=O)NC2(CCCC2)C1=O)C(=O)c1ccccc1 (stereo not given) ?
BoNT-A LC inh2: inactive; BoNT F protease: inactive; Anthrax LF prot: inactive; Bead autofluor: inconclusive

Results for CN(CCc1ccccn1)Cc1ccc(Cl)cc1 ?
VHR inh abs: inactive; BoNT-A LC inh2: inactive; BoNT F protease: inactive; Anthrax LF prot: inactive; SARS 3CLpro inh: inactive; Bead autofluor: 20900

Results for Cc1cc(C)cc(NC(=O)c2cc(S(=O)(=O)NCc3ccco3)ccc2F)c1 ?
VHR inh abs: inactive; BoNT-A LC inh2: inactive; BoNT F protease: inactive; Anthrax LF prot: inactive; SARS 3CLpro inh: inactive; Bead autofluor: 21467

How did CN1CCCC(OC(=O)c2cccc(Br)c2)C1 (stereo not given) do in these assays?
VHR inh abs: inactive; BoNT-A LC inh2: inactive; BoNT F protease: inconclusive; Anthrax LF prot: inactive; SARS 3CLpro inh: inactive; Bead autofluor: inactive

How did O=CN(/C=C1\Sc2ccccc2C1=O)Cc1ccccc1 do in these assays?
VHR inh abs: inactive; BoNT-A LC inh2: inactive; BoNT F protease: inactive; Anthrax LF prot: inactive; SARS 3CLpro inh: inactive; Bead autofluor: 22692

How did COc1ccc(C(=O)Nc2cccc(C(C)=O)c2)cc1OC do in these assays?
VHR inh abs: inactive; BoNT-A LC inh2: inactive; BoNT F protease: inactive; Anthrax LF prot: inactive; SARS 3CLpro inh: inactive; Bead autofluor: inactive

How did Cc1nc(N2CCC(C(N)=O)CC2)c2nnn(Cc3ccccc3)c2n1 do in these assays?
VHR inh abs: inactive; BoNT-A LC inh2: inactive; BoNT F protease: inactive; Anthrax LF prot: inactive; SARS 3CLpro inh: inactive; Bead autofluor: 21409

How did Cc1ccc(S(=O)(=O)Nc2cc(C)c(O)c(Sc3n[nH]c(C)n3)c2)cc1 do in these assays?
VHR inh abs: inactive; BoNT-A LC inh2: inactive; BoNT F protease: inactive; Anthrax LF prot: inactive; SARS 3CLpro inh: inactive; Bead autofluor: inactive

What do the screens show for `CCOc1ccc(CCNC(=O)CN2C(=O)NC3(CCCC3)C2=O)cc1OCC`?
VHR inh abs: inactive; BoNT-A LC inh2: inactive; BoNT F protease: inactive; Anthrax LF prot: inactive; SARS 3CLpro inh: inactive; Bead autofluor: inactive

How did CC1CCC(NC(=O)c2cc(S(=O)(=O)N3CCCCC3)ccc2N2CCOCC2)CC1 (stereo not given) do in these assays?
BoNT-A LC inh2: inactive; BoNT F protease: inactive; Anthrax LF prot: inactive; Bead autofluor: inactive

Results for Cc1cc(C(=O)N2CCN(S(C)(=O)=O)CC2)sc1-c1ccccc1 ?
VHR inh abs: inactive; BoNT-A LC inh2: inactive; BoNT F protease: inactive; Anthrax LF prot: inactive; SARS 3CLpro inh: inactive; Bead autofluor: inactive

Results for Cc1cc(Nc2ccccc2Cl)nc(-c2ccccc2O)n1 ?
BoNT-A LC inh2: inactive; BoNT F protease: 36; Anthrax LF prot: inactive; SARS 3CLpro inh: inactive; Bead autofluor: inactive

What do the screens show for `COCc1cc(=O)[nH]c(SCC(=O)Nc2ccccc2)n1`?
VHR inh abs: inactive; BoNT-A LC inh2: inconclusive; BoNT F protease: inactive; Anthrax LF prot: inactive; SARS 3CLpro inh: inactive; Bead autofluor: 22752

Results for CC(NC(=O)C(NS(=O)(=O)c1cccs1)C(C)C)c1ccc(S(N)(=O)=O)cc1 (stereo not given) ?
BoNT-A LC inh2: inactive; BoNT F protease: inactive; Anthrax LF prot: inactive; Bead autofluor: inactive

High-throughput results as filed in PubChem BioAssay.
